Assay results taken from PMC6451091, “NextPBM: a platform to study cell-specific transcription factor binding and cooperativity”.
In all, about 3,700 sequences were measured (“z-score”: median about 4, highest 2% from about 8.4 on). Only a selection was taken, and the highest values are over-represented in it overall.

Columns and labels:
PU.1 (IVT) [1] = target: PU.1 (IVT) (UniProt P17947 1-270); test: protein-binding microarray (PBM); 20 mM HEPES pH 7.9, 100 mM NaCl, 1 mM DTT, 0.2 mg/mL BSA, 0.02% Triton X-100, 2% milk, 0.4 mg/mL salmon testes DNA; 1 h; temperature not stated; high values mean tight binding; conditions: dsDNA, one strand shown
In short: (§1)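 Untagged full-length PU.1 was produced by coupled human in vitro transcription/translation and incubated for 1 h on custom double-stranded DNA microarrays in HEPES pH 7.9 containing 100 mM NaCl, 2% milk and salmon testes DNA. Each array carried 20-bp genomic sites and single-nucleotide variants, with 10 probes per site (5 per orientation). Bound protein was detected with anti-PU.1 followed by a fluorescent secondary antibody. Binding values are z-scores calculated from scanned fluorescence after linear-regression normalisation.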

PU.1 (IVT) [2] = target: PU.1 (IVT) (UniProt P17947 1-270); test: as above; conditions: dsDNA, one strand shown; remark: listed apart in the source
In short: as §1

Sequence	binding signal (PU.1 (IVT) [1])	binding signal (PU.1 (IVT) [2])
GCCTAGCACGGAAAGAGGAAGTCAAACTAGTGCTAGGTCTTGATTCGCTTGACGCTGCTG	7.68 z-score	–
GCCTAGCACAAAAAGAGGAAGTCAAACAAGTGCTAGGTCTTGATTCGCTTGACGCTGCTG	8.71 z-score	–
GCCTAGCACAAAAAGAGGAAGGGAAACTAGTGCTAGGTCTTGATTCGCTTGACGCTGCTG	5.12 z-score	–
GCCTAGCACGAAAAGAGGAAGTCAAACTAGTGCTAGGTCTTGATTCGCTTGACGCTGCTG	8.35 z-score	–
GCCTAGCACGAAAAGAGGAAGTCAAACGAGTGCTAGGTCTTGATTCGCTTGACGCTGCTG	8.02 z-score	–
GCCTAGCACAAAAACAGGAAGTCAAAGGAGTGCTAGGTCTTGATTCGCTTGACGCTGCTG	7.11 z-score	–
GCCTAGCACAAAAAGAGGAAGTCAAACTAGTGCTAGGTCTTGATTCGCTTGACGCTGCTG	8.48 z-score	–
GCCTAGCACAGAAAGAGGAAGTCAAAACAGTGCTAGGTCTTGATTCGCTTGACGCTGCTG	7.68 z-score	–
GCCTAGCACAAAAAGAGGAAGAGAAACTAGTGCTAGGTCTTGATTCGCTTGACGCTGCTG	5.79 z-score	–
GCCTAGCACAAAAAAAGGAAGTCCTTGTGGTGCTAGGTCTTGATTCGCTTGACGCTGCTG	–	6.48 z-score
GCCTAGCACTTGGTCAGGAAGTGAAACTGGTGCTAGGTCTTGATTCGCTTGACGCTGCTG	–	1.38 z-score
GCCTAGCACAGAAAGAGGAAGTCACAAGGGTGCTAGGTCTTGATTCGCTTGACGCTGCTG	7.68 z-score	–
GCCTAGCACGAAAGAGGGAAGTGAAAGTCGTGCTAGGTCTTGATTCGCTTGACGCTGCTG	–	5.25 z-score
GCCTAGCACGATATGAGGAACTGAAAGCTGTGCTAGGTCTTGATTCGCTTGACGCTGCTG	–	4.06 z-score
GCCTAGCACAATAAAGGGAAGTGACTGCTGTGCTAGGTCTTGATTCGCTTGACGCTGCTG	–	5.43 z-score
GCCTAGCACAAAAAAAGGAACGGGCTAGAGTGCTAGGTCTTGATTCGCTTGACGCTGCTG	1.48 z-score	–
GCCTAGCACAAAAAGAGGAAATGAAAAGAGTGCTAGGTCTTGATTCGCTTGACGCTGCTG	–	6.67 z-score
GCCTAGCACAGAAAGAGGAACTGACTGACGTGCTAGGTCTTGATTCGCTTGACGCTGCTG	–	6.61 z-score
GCCTAGCACTGAAAAGGGAAGTGAGGAAGGTGCTAGGTCTTGATTCGCTTGACGCTGCTG	–	5.34 z-score
GCCTAGCACGAGAAGAGGAAGTAGAACAAGTGCTAGGTCTTGATTCGCTTGACGCTGCTG	–	6.62 z-score
GCCTAGCACAAAAAGAGGAAGTAGAGAACGTGCTAGGTCTTGATTCGCTTGACGCTGCTG	8.97 z-score	–
GCCTAGCACAAAAAGAGGAAGTAAAAGACGTGCTAGGTCTTGATTCGCTTGACGCTGCTG	8.93 z-score	–
GCCTAGCACACGAAGAGGAAGTAAAAGGCGTGCTAGGTCTTGATTCGCTTGACGCTGCTG	–	6.54 z-score

Sequence	binding signal (PU.1 (IVT) [1])	binding signal (PU.1 (IVT) [2])
GCCTAGCACAAAAAGAGGAAGGGAGTAGAGTGCTAGGTCTTGATTCGCTTGACGCTGCTG	–	4.77 z-score
GCCTAGCACAAAAAAAGGAAGTGGTAAACGTGCTAGGTCTTGATTCGCTTGACGCTGCTG	–	6.51 z-score
GCCTAGCACCGAAAGGGGATGTGCTAAACGTGCTAGGTCTTGATTCGCTTGACGCTGCTG	–	1.8 z-score
GCCTAGCACTATATAGGGAAGTGGGATTCGTGCTAGGTCTTGATTCGCTTGACGCTGCTG	–	4.85 z-score
GCCTAGCACTAAATGAGGAAGTGACAGCTGTGCTAGGTCTTGATTCGCTTGACGCTGCTG	7.57 z-score	–
GCCTAGCACAATGGCAGGAAGTGAAATCAGTGCTAGGTCTTGATTCGCTTGACGCTGCTG	2.15 z-score	–
GCCTAGCACCGAAAGGGGAAGTGCTAAAAGTGCTAGGTCTTGATTCGCTTGACGCTGCTG	6.97 z-score	–
GCCTAGCACCAAAAAAGGAAGTGGCTGTGGTGCTAGGTCTTGATTCGCTTGACGCTGCTG	5.51 z-score	–
GCCTAGCACGAAAAGCGGAAGTGGTGTGGGTGCTAGGTCTTGATTCGCTTGACGCTGCTG	8.61 z-score	–
GCCTAGCACCAAAAGCGGAAGTGGTGCCTGTGCTAGGTCTTGATTCGCTTGACGCTGCTG	8.56 z-score	–
GCCTAGCACGAAAAGGGGAAGTGCTGGGGGTGCTAGGTCTTGATTCGCTTGACGCTGCTG	7.77 z-score	–
GCCTAGCACCAAAAAGGGAAGTGGAAGCTGTGCTAGGTCTTGATTCGCTTGACGCTGCTG	–	6.2 z-score
GCCTAGCACGAAAGGAGGAAGTGGAGGGTGTGCTAGGTCTTGATTCGCTTGACGCTGCTG	–	5.92 z-score
GCCTAGCACAAAAAAAGGAAAGGAAAGTAGTGCTAGGTCTTGATTCGCTTGACGCTGCTG	1.27 z-score	–
GCCTAGCACAAAATGAGGAAGTGCATTGAGTGCTAGGTCTTGATTCGCTTGACGCTGCTG	8.07 z-score	–
GCCTAGCACAAAATGAGGAAGTACCCTCTGTGCTAGGTCTTGATTCGCTTGACGCTGCTG	8.28 z-score	–
GCCTAGCACAAAATGAGGAAGTGTGATTAGTGCTAGGTCTTGATTCGCTTGACGCTGCTG	7.8 z-score	–
GCCTAGCACAAAATGAGGAAGTGAGCTAAGTGCTAGGTCTTGATTCGCTTGACGCTGCTG	7.94 z-score	–
GCCTAGCACAAAATGAGGAAGTGAACAAAGTGCTAGGTCTTGATTCGCTTGACGCTGCTG	8.02 z-score	–
GCCTAGCACAAAATGAGGAAGTGACTTTGGTGCTAGGTCTTGATTCGCTTGACGCTGCTG	8.87 z-score	–
GCCTAGCACAAAATGAGGAAGTTGGATGGGTGCTAGGTCTTGATTCGCTTGACGCTGCTG	8.35 z-score	–
GCCTAGCACAAATAGAGGAAGTGGAATGGGTGCTAGGTCTTGATTCGCTTGACGCTGCTG	7.2 z-score	–
GCCTAGCACAAAATGAGGAAGTGCTTCTAGTGCTAGGTCTTGATTCGCTTGACGCTGCTG	8.37 z-score	–

Sequence	binding signal (PU.1 (IVT) [1])	binding signal (PU.1 (IVT) [2])
GCCTAGCACAAAATGAGGAAGTAATTCCTGTGCTAGGTCTTGATTCGCTTGACGCTGCTG	8.66 z-score	–
GCCTAGCACAAAAGGAGGAAGTTGGTTGGGTGCTAGGTCTTGATTCGCTTGACGCTGCTG	7.62 z-score	–
GCCTAGCACAAAATGAGGAACTGCTGTCTGTGCTAGGTCTTGATTCGCTTGACGCTGCTG	6.9 z-score	–
GCCTAGCACACAATGAGGAAGTGCTGGCCGTGCTAGGTCTTGATTCGCTTGACGCTGCTG	–	6.19 z-score
GCCTAGCACTAAAGGAGGAATTGAAACCAGTGCTAGGTCTTGATTCGCTTGACGCTGCTG	1.22 z-score	–
GCCTAGCACGCCAGGAGGAAGTGGAAATGGTGCTAGGTCTTGATTCGCTTGACGCTGCTG	4.22 z-score	–
GCCTAGCACGACAAGAGGAAGTGCAAGATGTGCTAGGTCTTGATTCGCTTGACGCTGCTG	4.87 z-score	–
GCCTAGCACATATGGAGGAAGTGGAACCCGTGCTAGGTCTTGATTCGCTTGACGCTGCTG	3.92 z-score	–
GCCTAGCACCTGCCAGGGAAGTGTAAGCAGTGCTAGGTCTTGATTCGCTTGACGCTGCTG	–	0.66 z-score
GCCTAGCACAAAAAGAAGAAGTGGGGCTTGTGCTAGGTCTTGATTCGCTTGACGCTGCTG	–	4.26 z-score
GCCTAGCACTGAAAGGGGAAGTCTTTTTAGTGCTAGGTCTTGATTCGCTTGACGCTGCTG	6.55 z-score	–
GCCTAGCACAAAATGAGGAAGTGGAAGGGGTGCTAGGTCTTGATTCGCTTGACGCTGCTG	8.15 z-score	–
GCCTAGCACAAAATGAGGAAGTGGCTTTGGTGCTAGGTCTTGATTCGCTTGACGCTGCTG	8.37 z-score	–
GCCTAGCACAAAATGAGGAAGTGCTGGCAGTGCTAGGTCTTGATTCGCTTGACGCTGCTG	8.14 z-score	–
GCCTAGCACTAAATGAGGAAGTGTGCTGTGTGCTAGGTCTTGATTCGCTTGACGCTGCTG	7.74 z-score	–
GCCTAGCACGAAAAGAGGAAGTGTGAGATGTGCTAGGTCTTGATTCGCTTGACGCTGCTG	8.2 z-score	–
GCCTAGCACAAGATGAGGAAGTGAGTGTAGTGCTAGGTCTTGATTCGCTTGACGCTGCTG	–	6.13 z-score
GCCTAGCACAAAAAAAGGAAGTGATAGCCGTGCTAGGTCTTGATTCGCTTGACGCTGCTG	–	6.5 z-score
GCCTAGCACGAAAAGAGGAAGTGAGATGTGTGCTAGGTCTTGATTCGCTTGACGCTGCTG	8.73 z-score	–
GCCTAGCACAAGAAGAGGAAGTGAGTGCTGTGCTAGGTCTTGATTCGCTTGACGCTGCTG	7.09 z-score	–
GCCTAGCACAAAAAGAGGAAGTCAGTTTGGTGCTAGGTCTTGATTCGCTTGACGCTGCTG	8.4 z-score	–
GCCTAGCACAAAAAGAGGAAGTGATGACCGTGCTAGGTCTTGATTCGCTTGACGCTGCTG	8.84 z-score	–
GCCTAGCACAAAGAGAGGAAGTACAGTTTGTGCTAGGTCTTGATTCGCTTGACGCTGCTG	5.35 z-score	–

Sequence	binding signal (PU.1 (IVT) [1])	binding signal (PU.1 (IVT) [2])
GCCTAGCACGAAAAGAGGAAGTGTGAGACGTGCTAGGTCTTGATTCGCTTGACGCTGCTG	7.97 z-score	–
GCCTAGCACAAAAAAAGGAAGTGGACCGTGTGCTAGGTCTTGATTCGCTTGACGCTGCTG	–	6.55 z-score
GCCTAGCACAAAAAGAGGAAGTGATGAGTGTGCTAGGTCTTGATTCGCTTGACGCTGCTG	8.92 z-score	–
GCCTAGCACAAAAAGAGGAAGTCTGGTGTGTGCTAGGTCTTGATTCGCTTGACGCTGCTG	8.02 z-score	–
GCCTAGCACTTAATGAGGAAGTGCTGTCAGTGCTAGGTCTTGATTCGCTTGACGCTGCTG	6.5 z-score	–
GCCTAGCACTAGATGAGGAAGTACTGTGCGTGCTAGGTCTTGATTCGCTTGACGCTGCTG	–	6.57 z-score
GCCTAGCACTTTAACAGGAAGTGAAACCAGTGCTAGGTCTTGATTCGCTTGACGCTGCTG	–	4.61 z-score
GCCTAGCACCAAAAAGGGAAGTGGGTTGAGTGCTAGGTCTTGATTCGCTTGACGCTGCTG	7.02 z-score	–
GCCTAGCACTGAAACAGGAAGTGAGACCAGTGCTAGGTCTTGATTCGCTTGACGCTGCTG	6.68 z-score	–
GCCTAGCACGGAATAGGGAAGTGAAACTGGTGCTAGGTCTTGATTCGCTTGACGCTGCTG	–	6.68 z-score
GCCTAGCACGAAAAGGGGAACTGAAACTAGTGCTAGGTCTTGATTCGCTTGACGCTGCTG	6.15 z-score	–
GCCTAGCACAAAAAGAGGAAGGGGAAGAAGTGCTAGGTCTTGATTCGCTTGACGCTGCTG	–	6.26 z-score
GCCTAGCACAAAAAGAGGAAGAGGAGGAGGTGCTAGGTCTTGATTCGCTTGACGCTGCTG	–	5.1 z-score
GCCTAGCACAAAAAGAGGAAGTGCCCTGTGTGCTAGGTCTTGATTCGCTTGACGCTGCTG	8.56 z-score	–
GCCTAGCACAAAAAGAGGAAGTGGGGGAGGTGCTAGGTCTTGATTCGCTTGACGCTGCTG	8.59 z-score	–
GCCTAGCACAAAAAGAGGAAGTGCACAAGGTGCTAGGTCTTGATTCGCTTGACGCTGCTG	8.64 z-score	–
GCCTAGCACAAAAAAAGGAAGTGAGAGCTGTGCTAGGTCTTGATTCGCTTGACGCTGCTG	–	6.29 z-score
GCCTAGCACAAAAGGAGGAAGTGGGGGGAGTGCTAGGTCTTGATTCGCTTGACGCTGCTG	–	6.01 z-score
GCCTAGCACAAAGAAAGGAAGTGGCCTGTGTGCTAGGTCTTGATTCGCTTGACGCTGCTG	2.71 z-score	–
GCCTAGCACAAAAGGAGGAAGTGAAAGTAGTGCTAGGTCTTGATTCGCTTGACGCTGCTG	6.69 z-score	–
GCCTAGCACAAAAAAGAGAAGTGGGGGAAGTGCTAGGTCTTGATTCGCTTGACGCTGCTG	5.77 z-score	–
GCCTAGCACAAAAGGAGGAAGTGATCCCTGTGCTAGGTCTTGATTCGCTTGACGCTGCTG	6.77 z-score	–
GCCTAGCACAAAAAGAGGAAGTGAGCTTAGTGCTAGGTCTTGATTCGCTTGACGCTGCTG	8.51 z-score	–
